High-throughput results deposited in PubChem by National Center for Advancing Translational Sciences (NCATS).
The entries come from a sample that favours hits as a whole.
nsP2pro inh – blocks chikungunya virus nsP2 protease peptide cleavage; Potency, µM (highest dose often 24.9 µM), for the others: at the top dose activity change, negative = inhibition, usual class: inhibitors; FRET peptide cleavage, nsP2pro, fluorescence 1 h; 31,000 tested, 1.1% active; also: nearly all actives have a fitted effect of over 60% in size
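Purified recombinant nsP2pro (150 nM final) in 10 mM Tris-HCl pH 8.0 with 0.01% Tween 20 was preincubated 15 min at room temperature with compound (7 concentrations, up to 25 uM). FRET peptide 2 substrate (2.5 uM final) was then added; fluorescence was read after 1 h.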
CHIKV nsP2 cell – inhibits CHIKV nsP2 protease in cells | shares compounds with nsP2pro inh | cell-based CHIKV nsP2 protease reporter assay | Potency, µM (top dose mostly 51.1 µM), for inactives: at the top dose activity change, negative = inhibition, hits mostly inhibitors | 450 tested, 10% active | AID 1964100; also: nearly all actives have a fitted effect of over 70% in size
Target sequence (Q8JUX6 220-798 limits assumed): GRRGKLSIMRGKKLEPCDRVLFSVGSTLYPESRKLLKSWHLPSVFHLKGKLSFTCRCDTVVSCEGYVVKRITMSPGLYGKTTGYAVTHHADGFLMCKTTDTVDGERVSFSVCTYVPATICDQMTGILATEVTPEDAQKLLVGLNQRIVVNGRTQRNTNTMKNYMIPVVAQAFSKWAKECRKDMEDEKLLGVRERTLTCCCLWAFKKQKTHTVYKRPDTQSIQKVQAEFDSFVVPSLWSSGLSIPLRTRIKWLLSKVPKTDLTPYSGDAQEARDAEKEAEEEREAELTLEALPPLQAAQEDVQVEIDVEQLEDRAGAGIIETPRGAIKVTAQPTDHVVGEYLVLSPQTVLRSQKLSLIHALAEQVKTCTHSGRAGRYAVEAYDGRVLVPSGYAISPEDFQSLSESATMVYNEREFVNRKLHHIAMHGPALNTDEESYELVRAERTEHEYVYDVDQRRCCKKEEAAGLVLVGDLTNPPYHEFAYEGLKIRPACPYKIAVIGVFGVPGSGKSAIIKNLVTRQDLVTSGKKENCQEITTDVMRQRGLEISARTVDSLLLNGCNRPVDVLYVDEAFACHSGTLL
CHIKV NSP2 FL – full-length CHIKV NSP2 protease inhibition, selectivity; Full-length CHIKV NSP2 protease enzymatic counterscreen; Potency, µM (titrated, usually from 50.7 µM), for inactives: at the top dose activity change, negative = inhibition, actives largely listed as inhibitors; 410 tested, 39% active; shares compounds with nsP2pro inh; also: nearly all actives have a fitted effect of over 65% in size
Furin counterscr – selectivity counter-screen for CHIKV nsP2 protease inhibitors: human furin; Recombinant human furin enzymatic counterscreen, fluorogenic substrate; shares compounds with nsP2pro inh; Potency, µM (top dose mostly 50.6 µM), for inactives: at the highest dose activity change, negative = inhibition, actives largely listed as inhibitors; 410 tested, 6% active
NS23 peptide cs – nsP2pro inhibition on native NS2/3 peptide substrate. shares compounds with nsP2pro inh. Purified CHIKV nsP2 protease, endogenous NS2/3 peptide cleavage. Potency, µM (titrated, usually from 51 µM), for the others: at the top dose activity change, negative = inhibition, usual class: inhibitors. 410 tested, 34% active. AID 1964103; also: nearly all actives have a fitted effect of over 55% in size
Papain cs – papain protease inhibition, counterscreen for nsP2pro inhibitors. shares compounds with nsP2pro inh. purified papain protease activity, enzymatic inhibition. Potency, µM (series often up to 51 µM), without a hit: at the top dose activity change, negative = inhibition, most hits filed as inhibitors. 410 tested, 5% active. AID 1964104
nsP2pro confirm – CHIKV nsP2 protease inhibition, confirmatory qHTS. shares compounds with nsP2pro inh. CHIKV nsP2 protease enzymatic activity, qHTS. Potency, µM (doses to about 25.5 µM), for the others: top-dose activity change, negative = inhibition, most hits filed as inhibitors. 410 tested, 43% active. AID 1964105; also: nearly all actives have a fitted effect of over 75% in size
HCV NS3 4A cs – inhibits HCV NS3/4A protease in an nsP2pro selectivity counterscreen. AID 1964106. 410 tested, 20% active. Potency, µM (titrated, usually from 50.9 µM), hits mostly inhibitors. HCV NS3/4A protease biochemical counterscreen. shares compounds with nsP2pro inh; also: nearly all actives have a fitted effect of over 55% in size
Active calls of the source: *; i = inactive; ? = inconclusive; [ ] = another dose, or the depositor's remark. Calls follow the shape of the full dose curve. % is scaled to controls: 0 for no effect and ±100 for the full control effect; potency is read from the fitted curve at half-maximal effect.

SMILES	nsP2pro inh	others
O=C(NCCc1ccc(Cl)cc1)C1CN(C2CCCC2)C(=O)N1 (stereo not drawn)	1.1%[39.2 µM]
CC1=NOC2(CCN([S+](=O)([O-])c3c(C)noc3C)C2)C1 (stereo not drawn)	-19.4%[39.2 µM]
C=C1C(OC(C)=O)CCC2(C)CC3(O)OC(=O)C(C)=C3CC12 (stereo not drawn)	1.3%
COc1cccc(C2c3c(ncn(-c4ccccc4)c3=N)Oc3ccc4ccccc4c32)c1 (stereo not drawn)	-0.5%
O=C(Cc1ccccc1)Nc1sc2c(c1C(=O)Nc1ccc(Cl)cc1)CCCC2	?	CHIKV nsP2 cell=?;CHIKV NSP2 FL=-20.6%;Furin counterscr=-4.2%;NS23 peptide cs=6.51µM*;Papain cs=-4.6%;nsP2pro confirm=4µM*;HCV NS3 4A cs=i
CC1=C2C3OC(=O)C(C)C3(O)CCC2(C)CCC1=O (stereo not drawn)	40.9%
COC[C@H]1NC(=O)CC[C@H]1C(=O)NC1CCN(Cc2ccccc2)CC1	i
O=C(c1ccc(Cl)cc1)N(Cc1ccco1)Cc1ccco1	-8.8%
COc1ccc(-n2ncc3c2CCCC3NC(=O)c2cnc(C)cn2)cc1 (stereo not drawn)	-6.8%
CN(C)C1(CNC(=O)c2ccc(OC3CCN(C(=O)C4CC4)CC3)cc2)CCCCC1	?	CHIKV nsP2 cell=-10.1%;CHIKV NSP2 FL=3.5%;Furin counterscr=-1.5%;NS23 peptide cs=?;Papain cs=-2.3%;nsP2pro confirm=16.0%;HCV NS3 4A cs=i
COC(=O)[C@]12CCC(C)(C)C[C@H]1[C@H]1C(=O)C=C3[C@@]4(C)C=C(C#N)C(=O)C(C)(C)[C@@H]4CC[C@@]3(C)[C@]1(C)CC2	?	CHIKV nsP2 cell=?;CHIKV NSP2 FL=?;Furin counterscr=-2.9%;NS23 peptide cs=?;Papain cs=?;nsP2pro confirm=?;HCV NS3 4A cs=i
CCC1CCCCN1CCCNC(=O)c1c(C)oc2ncn(CC(C)C)c(=O)c12 (stereo not drawn)	-16.3%
Cc1cc(NC(=O)c2ccc([S+](=O)([O-])NCc3ccc(Cl)c(Cl)c3)cc2)no1	-2.2%
Cc1cccc(NC(=O)CSc2nnc(NC(=O)Nc3ccccc3)s2)c1C	-23.8%
CS(=O)(=O)OCCCCOS(C)(=O)=O	13.8%
CCc1nc2c(c(-c3ccc(Cl)cc3)n1)CN([S+](C)(=O)[O-])CC2	0.3%[39.2 µM]
O=C(c1ccc(F)cc1)n1nc(-c2ccc(Cl)cc2)nc1NCc1ccco1	-22.7%
COC(=O)C[C@H]1C(C)(C)[C@H](OC(=O)c2ccccc2)C2CC3=C4CC(=O)O[C@@H](c5ccoc5)[C@]4(C)CCC3[C@@]1(C)C2=O (stereo partly drawn)	-18.1%[10 µM]
CC(=O)OC1CC(O)C2(C)C(CC(OC(C)=O)C3(C)C2CCC2(C)C(c4ccoc4)C(=O)C4OC423)C1(C)C (stereo not drawn)	?	CHIKV nsP2 cell=11.7%[17.6 µM];CHIKV NSP2 FL=-18.0%[17.3 µM];Furin counterscr=-9.3%[17.3 µM];NS23 peptide cs=-8.8%[17.2 µM];Papain cs=-12.5%[17.2 µM];nsP2pro confirm=-27.9%[8.62 µM];HCV NS3 4A cs=i
O=C1Nc2ccccc2CN(Cc2ccccc2)C12CCNC2 (stereo not drawn)	?	CHIKV nsP2 cell=43.4%
COc1ccc(NC(=O)c2ccc(-c3nc(COc4ccccc4)c(C)o3)cc2)cc1	-25.9%
O=C(O)c1ccc(-c2ccc3ncnc(NCCc4cnc[nH]4)c3c2)o1	i
CC(=O)Nc1ccccc1	-2.0%
COC(=O)c1c(NC(=O)CCCOc2ccc(C(C)(C)C)cc2)sc2c1CCC(C)C2 (stereo not drawn)	30.5%
Cc1cc(CNc2ncnc3ccc(-c4ccc5c(c4)OCO5)cc23)c(C)o1	i
SMILES	nsP2pro inh	others
COc1ccc(S(=O)(=O)Nc2ccc(C)n(CC(=O)O)c2=O)cc1	-10.7%
COC(=O)C1=CO[C@@H](O[C@@H]2O[C@H](CO)[C@@H](O)[C@H](O)[C@H]2O)[C@H]2[C@@H]1C=C[C@]21C=C([C@H](C)OC(=O)/C=C/c2ccc(O)cc2)C(=O)O1	1.65µM*	CHIKV nsP2 cell=-29.1%[17.6 µM];CHIKV NSP2 FL=3.43µM*;Furin counterscr=-3.1%[17.3 µM];NS23 peptide cs=?;Papain cs=-10.3%[17.2 µM];nsP2pro confirm=1.33µM*;HCV NS3 4A cs=?
CS(=O)(=O)c1ncc(Cl)c(C(=O)N(Cc2ccc(Cl)cc2)Cc2ccco2)n1	4.78µM*	CHIKV nsP2 cell=2.59µM*;CHIKV NSP2 FL=?;Furin counterscr=-5.5%;NS23 peptide cs=4.11µM*;Papain cs=1.7%;nsP2pro confirm=2.25µM*;HCV NS3 4A cs=i
COc1ccc(C(=O)NCC(c2cccnc2)N2CCN(c3ccccc3)CC2)cc1 (stereo not drawn)	-10.2%
COc1ccc(Nc2c3c(nc4nncn24)CCC3)cc1OC	-19.5%
Cc1ncccc1C(=O)N1C[C@H]2OC(=O)N(CCc3cccc(Cl)c3)[C@H]2C1	-22.9%
Clc1ccc2ncc(-c3cccc(NC4CCNC4)n3)n2c1 (stereo not drawn)	-4.2%
Cc1coc2c1C(=O)C(=O)c1c-2ccc2c1CCCC2(C)C	?	CHIKV nsP2 cell=-8.1%;CHIKV NSP2 FL=11.6µM*;Furin counterscr=-15.4%;NS23 peptide cs=?;Papain cs=?;nsP2pro confirm=?;HCV NS3 4A cs=i
COCCNC(=O)c1cc2c(Cl)nc3ccc(C)cc3c2s1	12.8%
CCCCCCCCCCCCSCCOCCO	2.9%
FC(F)(F)c1ccc(-c2nc(NCc3ccc(-c4ccnc(C(F)(F)F)c4)cc3)c3ccccc3n2)cc1	-5.0%
CC(C)c1cc(CN2CCC(N3CCC(C(=O)NCc4ccccn4)CC3)CC2)[nH]n1	i
Cc1coc2c1C(=O)C(=O)c1c-2ccc2c(C)cccc12	?	CHIKV nsP2 cell=-1.6%;CHIKV NSP2 FL=?;Furin counterscr=-13.5%;NS23 peptide cs=?;Papain cs=?;nsP2pro confirm=?;HCV NS3 4A cs=i
C=CCNc1nnc(-c2cccc3ccccc23)o1	?	CHIKV nsP2 cell=25.7%;CHIKV NSP2 FL=23.1µM*;Furin counterscr=?;NS23 peptide cs=?;Papain cs=-3.6%;nsP2pro confirm=7.11µM*;HCV NS3 4A cs=?
CC(=O)NCc1nnc2n1C(C(=O)NC1CCCCCC1)CC2 (stereo not drawn)	-22.3%[39.2 µM]
C=CCc1ccc(O)c(OC)c1	-20.4%
O=C(c1cc(-c2ccc(Cl)cc2)on1)N(Cc1ccc(F)cc1)Cc1ccco1	-7.6%
Cc1[nH]ccc1C(=O)N(CCN1CCCCC1)CC1CCCN(C2CCCC2)C1 (stereo not drawn)	-10.2%
Cn1nnnc1SCCNCc1ccccc1OCc1ccccc1F	-22.6%
CC/C=C\C/C=C\C/C=C\C/C=C\C/C=C\CCCC(=O)O	?	CHIKV nsP2 cell=13.1%[100 µM];CHIKV NSP2 FL=6.68µM*;Furin counterscr=-10.8%[100 µM];NS23 peptide cs=?;Papain cs=33.5µM*;nsP2pro confirm=8.19µM*;HCV NS3 4A cs=i
CCn1c(=O)cc(OCC(=O)NCc2ccccc2OC)c2ccccc21	-7.5%
Cn1c2cc(Br)sc2c2cnn(Cc3ccc(F)cc3F)c(=O)c21	-7.8%
Cc1ccccc1Nc1sc(C(=O)c2ccccc2)c(N)c1S(C)(=O)=O	-5.8%
NC(Cc1c[nH]c2ccc(O)cc12)C(=O)O (stereo not drawn)	?	CHIKV nsP2 cell=7.5%;CHIKV NSP2 FL=6.3%;Furin counterscr=-10.8%;NS23 peptide cs=-19.3%;Papain cs=-8.1%;nsP2pro confirm=-26.0%;HCV NS3 4A cs=i
